# Reference: PubChem BioAssay AID488890 (Southern Research Specialized Biocontainment Screening …, 2010)
# Out of some 320,000 compounds screened, about 1,300 (0.41%) were called active. Not shown: some 3% with an inconclusive outcome. The rule behind the calls is not given here. These entries were drawn from the full list. Measured potencies and affinities stand elsewhere.
# Assay: growth inhibition of non-replicating M. tuberculosis (AID 488890);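 note: plate controls were DMSO cells for no effect and high antibiotic wells for full effect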
# Settings: Mycobacterium tuberculosis non-replicating, at 25 µM, stronger effect = higher value
row,SMILES,inhibition [%]
1,COc1ccc(OCCNc2cc(N3CCOCC3)ccc2[N+](=O)[O-])cc1,26.3
2,Cc1ccsc1C(=O)C1CCCN(Cc2sc(N(C)C)nc2Cl)C1 (stereo not given),-9.22
3,CC1CC(c2ccccc2)n2nc(NC(=O)c3ccco3)nc2N1 (stereo not given),3.85
4,CC1CCCC(NC(=O)CCCn2ncn3c(cc4occc43)c2=O)C1C (stereo not given),-13.3
5,CC1Cc2ccccc2N1C(=O)c1ccc(N2CCCCC2)c([N+](=O)[O-])c1 (stereo not given),20.8
6,Cc1ccc2sc3ccc(NC(=O)c4ccccc4Cl)cc3c(=O)c2c1,-1.36
7,Cc1ccc(C(=O)N[C@H](C(=O)NC2CCCCC2)C(C)C)cc1,15.5
8,Cc1ccc(C(=O)N[C@H](C(=O)NC2CCCCCCC2)C(C)C)cc1,-6.5
9,CN(C)c1cc[n+](CC(=O)N2c3ccccc3Sc3ccccc32)cc1,6.94
10,CC1(c2cc(C(F)(F)F)n3nc(C(=O)O)cc3n2)CC1,-1.85
11,Fc1ccc(Oc2cnc3ccccc3n2)cc1,75.1
12,CCC(=O)Nc1nc2ccccc2n1CCN(CC)CC,12.6
13,CCS(=O)(=O)c1nc2ccccc2n1Cc1ccccc1Cl,17.3
14,Cc1nc2ccccc2n1Cc1ccc(Cl)cc1,16.2
15,CCC(=O)Nc1nc2ccccc2n1CCN1CCOCC1,2.63
16,CCC(=O)Nc1nc2ccccc2n1CCN(C)C,28.6
17,CCn1c(NCc2ccccc2Cl)nc2ccccc21,26.2
18,Cc1ccc(CNC(=O)c2nnn(-c3cccc(C)c3)c2N)cc1,27.4
19,O=c1c2ccccc2nnn1COc1ccc(F)cc1Cl,33
20,N#CC(C#N)=C1NC2(CCCCC2)Cc2ccccc21,-7.74
21,CN(CC(=O)Nc1cccc(F)c1)C(=O)c1ccc(C2SCCS2)cc1,16
22,COc1ccc(NC(=O)c2cnc(SCC(=O)NCCc3ccccc3)n(C)c2=O)cc1,-6.78
23,COc1ccccc1C(=O)N(CCC1CCCN1C)c1nc2ccccc2s1 (stereo not given),12.9
24,CCCCn1c(N)c(N(CCOC)C(=O)c2sc3cc(F)ccc3c2Cl)c(=O)[nH]c1=O,-5.03
25,NS(=O)(=O)c1ccc(NC(=O)COC(=O)COc2ccc3ccccc3c2)cc1,34.3
26,O=C(CSc1n[nH]c(=O)n1Cc1ccco1)Nc1ccccc1,-4.65
27,CCN1C(=O)C(CC(=O)Nc2ccc(Br)cc2)N(CCCc2ccccc2)C1=S (stereo not given),41.5
28,O=C(Nc1ccccc1)ON=C1CCCC1,69.3

row,SMILES,inhibition [%]
1,Cc1ccc(NC(=O)O/N=C/c2ccc(F)cc2)cc1,4.77
2,O=C(COc1cc2oc(=O)c3c(c2cc1Cl)CCC3)Nc1cccnc1,5.55
3,Cc1ccc(-c2cc(C(F)F)nc(N3CCC(C)CC3)n2)cc1,8.45
4,COc1ccccc1-c1cc(C(F)(F)F)nc(S(=O)(=O)CCCC(=O)O)n1,44.3
5,CCOC(=O)CSc1nc(-c2ccccc2)cc(C(F)(F)F)n1,69.6
6,COc1ccc(-c2cc(C(F)(F)F)nc(N)n2)cc1,6.01
7,COc1ccc(-c2cc(C(F)(F)F)nc(S(=O)(=O)CCC(=O)N3CCOCC3)n2)cc1,79
8,Cc1ccc(-c2cc(C(F)F)nc(N3CCOCC3)n2)cc1,17.6
9,CCOC(=O)CCSc1nc(-c2ccccc2)cc(C(F)(F)F)n1,8.6
10,Cc1cc(NC(=O)CCS(=O)(=O)c2nc(-c3ccccc3)cc(C(F)(F)F)n2)no1,41.1
11,O=C1OC[C@H]2CCCN2C(=O)[C@@H](CC(=O)N(CCO)Cc2ccccc2)C/C=C\C[C@H]1Cc1ccc(F)cc1,47.4
12,O=C1NNC(c2ccccc2)=N/C1=C\c1ccccc1,-6.71
13,CSc1ccccc1C(=O)NCCCOC(C)C,-17.5
14,O=C(O)/C=C/C(=O)NCCCc1ccccc1,18.7
15,CC1=C(C(=O)OCCOC(C)C)C(c2cc3c(cc2Br)OCO3)C2=C(CCCC2=O)N1 (stereo not given),12.9
16,COc1cc(CC(CC(=O)O)CC(C)OCc2ccccc2)cc(OC)c1 (stereo not given),24.2
17,COc1ccc(COC(=O)c2ccc3c(=O)n4c(nc3c2)CCC4)cc1F,-0.76
18,O=C(NNC(=O)c1ccccc1Cl)c1ccc2c(=O)n3c(nc2c1)CCC3,1.89
19,CN(Cc1cccc(F)c1)C(=O)c1ccc2c(=O)n3c(nc2c1)CCC3,-4.16
20,CC(OC(=O)c1ccc2c(=O)n3c(nc2c1)CCC3)C(N)=O (stereo not given),-8.53
21,O=C(Nc1ccc2nc3n(c(=O)c2c1)CCCC3)c1cccc([N+](=O)[O-])c1,-20.7
22,O=C(c1ccc2c(=O)n3c(nc2c1)CCCCC3)N1CCN(c2ccc([N+](=O)[O-])cc2)CC1,25.7
23,O=C(COc1ccccc1Cl)NNC(=O)c1ccc2c(=O)n3c(nc2c1)CCC3,-23
24,COc1ccc(CN(C)C(=O)c2ccc3c(=O)n4c(nc3c2)CCC4)cc1,-3.83
25,CC1CCCCN1S(=O)(=O)c1ccc(S(=O)(=O)N2CCCC2)cc1 (stereo not given),4.73
26,CCOc1ccc(CCNS(=O)(=O)c2cc3c(cc2C)NC(=O)CO3)cc1OCC,16.2
27,O=C(Cc1cccc2ccccc12)Nc1ccccc1Br,12.5
